Experimental data: PubChem BioAssay AID1159580 (chemical genetic matrix, 2015)
About 2,000 (36%) of roughly 5,500 compounds were called active. Roughly 18% stayed inconclusive and do not appear here. The list shows a part of the results. Values without a mark were called inactive. Rule as the data show it: active = normalized growth mostly below about 0.91 (no sharp cut-off); inconclusive = no clear call, values can overlap the other calls; inactive = mostly above about 0.92.

Test: chemical genetic growth profiling, strain panel (AID 1159580);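 also: tested at 20 µM; growth read once vehicle control cultures reached saturation at 30 °C; 1 = growth at the plate median or of vehicle wells; lower values mean less growth of the strain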
Details: S. cerevisiae deletion strains, growth OD
[1] = locus YAL040C, strain CLN3, hits give low values
[2] = locus YCL061C, strain MRC1 (second series), hits give low values
[3] = locus YDR150W, strain NUM1, hits give low values
[4] = locus YDR363W, strain ESC2, hits give low values
[5] = locus YER002W, strain NOP16, hits give low values
[6] = locus YMR307W, strain GAS1, hits give low values
[7] = locus YNL153C, strain GIM3, hits give low values
[8] = locus YNL175C, strain NOP13, hits give low values
[9] = locus YNL197C, strain WHI3, hits give low values
[10] = locus YNL224C, strain SQS1, hits give low values
[11] = locus YOR083W, strain WHI5 (second series), hits give low values
[12] = locus YGR078C, strain PAC10, hits give low values
[13] = locus YGR229C, strain SMI1, hits give low values

SMILES | normalized growth [1] | normalized growth [2] | normalized growth [3] | normalized growth [4] | normalized growth [5] | normalized growth [6] | normalized growth [7] | normalized growth [8] | normalized growth [9] | normalized growth [10] | normalized growth [11] | normalized growth (locus YPL055C, strain LGE1, hits give low values) | normalized growth [12] | normalized growth [13] | normalized growth (locus YNL322C, strain KRE1, hits give low values) | normalized growth (locus YNL128W, strain TEP1, hits give low values)
CN(C(=O)Cc1ccc(Cl)c(Cl)c1)C(CN1CCCC1)c1cccc(OCC(=O)O)c1 (stereo not given) | 0.998 | 0.995 | 1 | 0.961 | 0.992 | 0.989 | 1.01 | 0.995 | 0.997 | 0.99 | 0.999 | 1.01 |  |  |  | 
C[C@H](Cc1ccc2c(c1)OC(C(=O)O)(C(=O)O)O2)NC[C@H](O)c1cccc(Cl)c1 | 1.02 | 1.01 |  | 0.998 | 0.992 | 1.02 | 0.967 | 1 | 0.987 | 1 | 0.985 |  | 1.01 | 1.01 | 1 | 
CC(Cc1ccc(OCC(=O)O)cc1)NCC(O)c1cccc(Cl)c1 (stereo not given) | 0.97 |  | 0.182 (active) |  | 1.01 |  |  | 0.984 | 0.979 | 0.99 | 0.977 |  | 1.01 | 1.02 |  | 1.02
